Experimental data published in the supplement of paper PMC11732987, “Enantioselective OTUD7B fragment discovery through chemoproteomics screening and high-throughput optimisation” (Communications Chemistry, 2025).

Experiments:
Test in all cases: log2 ratio of Biotin-Ahx-Ub-VS probe labelling (fragment/DMSO); higher = less target engagement (more negative = stronger competition), active = hit call of the paper (q ≤ 0.05, log2 ratio ≤ -1)
Settings in all cases: compound concentration: 200 uM; treatment time: 3 h
USP19 = biological target: T1, USP19 (UniProt O94966)
T1 sequence (whole entry): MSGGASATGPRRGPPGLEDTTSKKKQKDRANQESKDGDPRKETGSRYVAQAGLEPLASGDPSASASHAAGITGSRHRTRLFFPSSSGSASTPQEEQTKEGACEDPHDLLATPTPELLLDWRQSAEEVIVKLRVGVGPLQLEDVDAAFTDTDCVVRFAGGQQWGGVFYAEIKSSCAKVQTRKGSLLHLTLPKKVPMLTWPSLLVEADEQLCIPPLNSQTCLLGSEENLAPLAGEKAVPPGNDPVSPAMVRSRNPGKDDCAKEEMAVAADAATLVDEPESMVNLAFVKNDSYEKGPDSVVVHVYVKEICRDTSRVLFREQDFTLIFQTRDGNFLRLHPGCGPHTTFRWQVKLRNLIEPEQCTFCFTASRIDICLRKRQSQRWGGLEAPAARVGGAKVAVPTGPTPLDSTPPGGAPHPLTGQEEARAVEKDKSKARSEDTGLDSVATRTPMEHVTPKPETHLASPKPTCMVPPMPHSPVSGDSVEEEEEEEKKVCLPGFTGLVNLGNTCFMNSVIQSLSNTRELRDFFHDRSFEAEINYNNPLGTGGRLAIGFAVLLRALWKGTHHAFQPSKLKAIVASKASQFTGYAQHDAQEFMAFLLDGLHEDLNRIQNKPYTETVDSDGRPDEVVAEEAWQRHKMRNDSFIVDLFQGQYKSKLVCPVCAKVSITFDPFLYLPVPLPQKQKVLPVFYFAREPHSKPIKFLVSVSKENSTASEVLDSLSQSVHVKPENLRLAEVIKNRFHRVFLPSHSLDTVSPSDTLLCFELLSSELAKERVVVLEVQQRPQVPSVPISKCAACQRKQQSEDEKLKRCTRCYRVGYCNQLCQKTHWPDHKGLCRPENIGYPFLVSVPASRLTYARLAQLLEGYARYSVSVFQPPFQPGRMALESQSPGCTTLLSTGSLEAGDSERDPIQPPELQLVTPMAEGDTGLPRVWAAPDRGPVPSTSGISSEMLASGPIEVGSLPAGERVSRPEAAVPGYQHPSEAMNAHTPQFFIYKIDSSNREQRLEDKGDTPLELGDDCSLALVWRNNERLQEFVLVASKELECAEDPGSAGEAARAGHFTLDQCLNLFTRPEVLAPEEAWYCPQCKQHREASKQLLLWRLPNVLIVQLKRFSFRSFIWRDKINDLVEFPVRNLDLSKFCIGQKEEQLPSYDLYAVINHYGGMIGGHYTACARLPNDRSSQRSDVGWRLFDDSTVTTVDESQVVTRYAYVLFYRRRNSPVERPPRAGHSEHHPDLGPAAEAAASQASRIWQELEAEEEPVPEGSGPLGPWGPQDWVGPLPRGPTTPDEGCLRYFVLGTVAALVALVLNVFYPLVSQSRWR
In short: (§1)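 Labelled DUBs were enriched with NeutrAvidin, digested with LysC and trypsin, and run by diaPASEF LC-MS/MS. The labelling used Biotin-Ahx-Ub-VS at 0.5 µM final for 1 h on HEK293T lysate (495 µg per sample) previously treated in triplicate with fragment at 200 µM or vehicle for 3 h. Values are average log2 fragment/vehicle ratios by unpaired t-test on global-median-normalised Spectronaut quantities of proteins with ≥2 unique peptides.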

USP22 = biological target: T2, USP22 (UniProt Q9UPT9)
T2 sequence (whole entry): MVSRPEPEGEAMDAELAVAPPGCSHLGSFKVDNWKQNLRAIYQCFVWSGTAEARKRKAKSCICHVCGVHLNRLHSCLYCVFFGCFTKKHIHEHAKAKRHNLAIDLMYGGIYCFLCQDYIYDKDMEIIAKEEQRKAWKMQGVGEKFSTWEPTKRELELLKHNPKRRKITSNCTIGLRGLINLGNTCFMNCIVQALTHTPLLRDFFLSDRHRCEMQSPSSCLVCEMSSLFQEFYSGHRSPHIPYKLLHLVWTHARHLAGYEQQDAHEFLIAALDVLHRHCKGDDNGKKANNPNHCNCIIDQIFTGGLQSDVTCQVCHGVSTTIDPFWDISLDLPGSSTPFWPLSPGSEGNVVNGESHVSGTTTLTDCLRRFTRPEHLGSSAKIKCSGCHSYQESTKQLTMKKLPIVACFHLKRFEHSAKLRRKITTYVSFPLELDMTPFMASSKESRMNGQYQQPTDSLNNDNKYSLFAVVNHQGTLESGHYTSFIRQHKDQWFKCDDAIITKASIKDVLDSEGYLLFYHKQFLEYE
In short: as §1

USP24 = USP24 (UniProt Q9UPU5)
In short: as §1

USP25 = biological target: T3, USP25 (UniProt Q9UHP3)
T3 sequence (whole entry): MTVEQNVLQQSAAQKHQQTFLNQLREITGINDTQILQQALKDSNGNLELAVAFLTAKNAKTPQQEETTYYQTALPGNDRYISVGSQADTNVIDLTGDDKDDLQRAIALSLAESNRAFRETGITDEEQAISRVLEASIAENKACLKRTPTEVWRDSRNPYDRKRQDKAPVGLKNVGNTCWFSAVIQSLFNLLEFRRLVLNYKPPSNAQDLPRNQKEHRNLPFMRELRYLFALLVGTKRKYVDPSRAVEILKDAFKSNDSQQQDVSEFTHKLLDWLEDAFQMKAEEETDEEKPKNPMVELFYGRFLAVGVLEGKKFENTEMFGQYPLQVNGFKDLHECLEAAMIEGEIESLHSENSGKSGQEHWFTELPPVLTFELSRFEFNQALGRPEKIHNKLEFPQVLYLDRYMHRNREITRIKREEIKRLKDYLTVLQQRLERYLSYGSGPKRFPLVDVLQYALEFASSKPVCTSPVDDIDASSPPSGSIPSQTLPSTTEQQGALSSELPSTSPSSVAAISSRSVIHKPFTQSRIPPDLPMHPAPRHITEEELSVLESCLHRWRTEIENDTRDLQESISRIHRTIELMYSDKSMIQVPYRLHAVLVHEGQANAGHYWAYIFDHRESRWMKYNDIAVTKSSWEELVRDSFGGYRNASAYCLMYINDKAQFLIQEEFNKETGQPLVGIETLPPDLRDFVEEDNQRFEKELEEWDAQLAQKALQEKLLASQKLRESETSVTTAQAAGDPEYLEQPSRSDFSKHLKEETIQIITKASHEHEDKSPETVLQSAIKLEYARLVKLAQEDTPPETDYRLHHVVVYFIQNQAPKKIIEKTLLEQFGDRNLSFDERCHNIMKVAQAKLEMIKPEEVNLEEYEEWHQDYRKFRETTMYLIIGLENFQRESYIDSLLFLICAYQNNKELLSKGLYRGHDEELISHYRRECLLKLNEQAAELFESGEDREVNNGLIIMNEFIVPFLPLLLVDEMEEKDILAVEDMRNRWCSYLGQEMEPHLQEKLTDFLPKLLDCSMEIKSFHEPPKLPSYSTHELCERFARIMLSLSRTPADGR
In short: as §1

USP28 = biological target: T4, USP28 (UniProt Q96RU2)
T4 sequence (whole entry): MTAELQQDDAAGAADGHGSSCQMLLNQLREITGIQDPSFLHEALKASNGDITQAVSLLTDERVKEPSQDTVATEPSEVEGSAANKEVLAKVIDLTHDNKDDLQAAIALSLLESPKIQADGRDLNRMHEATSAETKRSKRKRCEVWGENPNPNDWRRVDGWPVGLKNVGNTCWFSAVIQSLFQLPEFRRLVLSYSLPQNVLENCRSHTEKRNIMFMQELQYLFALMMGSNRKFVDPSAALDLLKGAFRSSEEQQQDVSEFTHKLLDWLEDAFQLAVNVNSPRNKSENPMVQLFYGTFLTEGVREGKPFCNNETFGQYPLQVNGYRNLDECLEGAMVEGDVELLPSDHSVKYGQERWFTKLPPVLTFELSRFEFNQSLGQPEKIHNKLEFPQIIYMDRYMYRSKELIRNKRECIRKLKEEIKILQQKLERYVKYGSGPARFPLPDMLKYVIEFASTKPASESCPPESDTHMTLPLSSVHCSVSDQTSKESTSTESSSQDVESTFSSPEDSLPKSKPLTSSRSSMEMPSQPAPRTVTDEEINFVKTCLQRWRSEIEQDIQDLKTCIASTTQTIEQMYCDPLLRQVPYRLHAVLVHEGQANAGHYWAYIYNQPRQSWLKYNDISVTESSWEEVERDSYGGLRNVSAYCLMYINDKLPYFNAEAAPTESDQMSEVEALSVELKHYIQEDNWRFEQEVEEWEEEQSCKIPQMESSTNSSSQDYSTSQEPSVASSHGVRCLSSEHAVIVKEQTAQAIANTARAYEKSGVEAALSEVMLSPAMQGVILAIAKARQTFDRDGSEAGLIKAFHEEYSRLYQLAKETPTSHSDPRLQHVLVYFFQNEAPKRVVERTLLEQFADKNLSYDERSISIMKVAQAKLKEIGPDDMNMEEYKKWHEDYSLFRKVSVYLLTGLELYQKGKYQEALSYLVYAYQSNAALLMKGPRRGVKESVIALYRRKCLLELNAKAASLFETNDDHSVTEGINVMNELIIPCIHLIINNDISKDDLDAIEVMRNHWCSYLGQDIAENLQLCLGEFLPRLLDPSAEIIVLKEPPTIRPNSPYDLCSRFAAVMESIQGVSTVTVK
In short: as §1

Measured: log2 ratio of Biotin-Ahx-Ub-VS probe labelling

Sequence of USP24 (Q9UPU5 whole entry): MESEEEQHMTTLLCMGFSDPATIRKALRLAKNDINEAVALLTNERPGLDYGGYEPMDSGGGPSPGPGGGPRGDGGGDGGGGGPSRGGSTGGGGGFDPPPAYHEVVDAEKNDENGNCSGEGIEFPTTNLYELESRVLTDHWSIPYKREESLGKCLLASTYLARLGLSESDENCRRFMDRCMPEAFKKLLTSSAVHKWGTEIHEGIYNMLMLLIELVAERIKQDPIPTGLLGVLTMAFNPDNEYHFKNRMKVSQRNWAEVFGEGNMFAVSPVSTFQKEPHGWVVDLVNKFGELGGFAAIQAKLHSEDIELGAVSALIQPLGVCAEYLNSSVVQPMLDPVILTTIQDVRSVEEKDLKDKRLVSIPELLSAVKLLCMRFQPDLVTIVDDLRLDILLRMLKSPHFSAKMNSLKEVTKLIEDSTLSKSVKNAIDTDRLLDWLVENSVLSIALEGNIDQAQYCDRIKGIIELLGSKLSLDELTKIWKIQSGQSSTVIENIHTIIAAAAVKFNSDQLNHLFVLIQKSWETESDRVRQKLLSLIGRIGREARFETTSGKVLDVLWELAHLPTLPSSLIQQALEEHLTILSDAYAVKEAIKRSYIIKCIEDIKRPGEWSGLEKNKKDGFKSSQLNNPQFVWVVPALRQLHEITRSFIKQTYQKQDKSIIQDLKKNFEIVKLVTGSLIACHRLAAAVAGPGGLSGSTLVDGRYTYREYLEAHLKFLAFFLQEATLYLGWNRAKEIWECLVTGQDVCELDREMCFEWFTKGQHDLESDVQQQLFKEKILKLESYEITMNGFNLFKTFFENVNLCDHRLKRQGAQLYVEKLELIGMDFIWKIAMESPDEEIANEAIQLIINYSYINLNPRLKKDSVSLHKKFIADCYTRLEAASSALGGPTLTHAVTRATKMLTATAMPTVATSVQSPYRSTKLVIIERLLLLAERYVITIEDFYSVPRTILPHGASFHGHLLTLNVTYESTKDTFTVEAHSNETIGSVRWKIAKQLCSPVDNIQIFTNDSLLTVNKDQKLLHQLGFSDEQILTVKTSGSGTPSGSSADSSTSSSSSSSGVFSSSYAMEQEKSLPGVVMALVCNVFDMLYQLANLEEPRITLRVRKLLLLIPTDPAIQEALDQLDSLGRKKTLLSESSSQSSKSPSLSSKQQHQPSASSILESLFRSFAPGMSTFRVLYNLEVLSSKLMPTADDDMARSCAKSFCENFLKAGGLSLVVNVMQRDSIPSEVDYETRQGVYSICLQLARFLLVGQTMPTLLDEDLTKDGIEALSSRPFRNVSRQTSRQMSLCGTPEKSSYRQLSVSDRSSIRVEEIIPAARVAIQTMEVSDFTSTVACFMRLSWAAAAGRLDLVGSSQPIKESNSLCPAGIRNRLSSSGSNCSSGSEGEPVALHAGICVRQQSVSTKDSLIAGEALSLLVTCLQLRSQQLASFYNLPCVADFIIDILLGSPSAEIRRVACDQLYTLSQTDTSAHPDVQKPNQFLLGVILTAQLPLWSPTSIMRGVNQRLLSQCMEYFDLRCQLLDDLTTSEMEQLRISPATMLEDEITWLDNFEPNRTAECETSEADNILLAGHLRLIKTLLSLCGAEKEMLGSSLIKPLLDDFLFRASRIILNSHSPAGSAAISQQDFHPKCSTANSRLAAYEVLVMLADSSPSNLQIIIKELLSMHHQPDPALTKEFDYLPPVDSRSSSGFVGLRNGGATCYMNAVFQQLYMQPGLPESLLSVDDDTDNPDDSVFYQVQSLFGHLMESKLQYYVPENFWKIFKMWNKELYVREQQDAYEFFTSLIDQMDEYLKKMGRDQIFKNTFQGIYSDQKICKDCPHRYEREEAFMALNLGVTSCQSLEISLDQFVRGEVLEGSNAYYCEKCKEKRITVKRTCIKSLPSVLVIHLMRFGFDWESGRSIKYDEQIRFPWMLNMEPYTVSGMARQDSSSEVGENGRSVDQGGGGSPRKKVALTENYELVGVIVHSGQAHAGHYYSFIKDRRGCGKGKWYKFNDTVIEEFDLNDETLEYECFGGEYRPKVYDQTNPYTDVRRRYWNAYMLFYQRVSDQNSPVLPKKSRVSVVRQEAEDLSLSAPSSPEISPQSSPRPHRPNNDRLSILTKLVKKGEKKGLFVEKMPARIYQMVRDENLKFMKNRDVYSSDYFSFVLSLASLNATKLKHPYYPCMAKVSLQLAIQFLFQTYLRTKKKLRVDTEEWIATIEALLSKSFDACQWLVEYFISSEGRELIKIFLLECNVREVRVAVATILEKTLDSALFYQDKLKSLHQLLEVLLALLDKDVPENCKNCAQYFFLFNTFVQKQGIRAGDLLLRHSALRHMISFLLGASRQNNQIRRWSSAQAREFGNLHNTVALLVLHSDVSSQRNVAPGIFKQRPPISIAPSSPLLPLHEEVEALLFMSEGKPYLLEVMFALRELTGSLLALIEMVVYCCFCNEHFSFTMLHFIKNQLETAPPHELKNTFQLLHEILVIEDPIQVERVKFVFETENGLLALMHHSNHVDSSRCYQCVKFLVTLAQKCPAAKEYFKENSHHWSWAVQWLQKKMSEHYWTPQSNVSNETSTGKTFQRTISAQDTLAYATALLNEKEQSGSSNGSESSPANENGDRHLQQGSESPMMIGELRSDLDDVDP

Cc1nc(CN2CCCN(C(=O)CCl)CC2)no1.Cl
inactive: USP19 0.0547 | USP22 0.125 | USP24 0.252 | USP25 0.233 | USP28 -0.00501
